# Several values for one entry are separate records, joined by “and”; a condition that tells them apart may be missing. Identical values can stand only once. Activity calls are given as the source filed them. Rule for the calls: active = hit-call score of the fitted dose curve at least 0.9, where 1 is the maximum; inactive = score below 0.9.
# Experiment: BSK_3C_VCAM1: BioMAP Diversity Plus: 3C Assay for Vascular cell adhesion molecule 1 (VCAM1) Biomarker Activity (AID 2282999)
# Conditions: BioMAP 3C HUVEC, VCAM1 ELISA, cytokine-stimulated; actives raise or lower the signal
# Experimental: BSK_3C is a cell-based, multiplexed-readout assay that uses umbilical vein endothelium, a human vascular primary cell, with measurements taken at 24 hours after chemical dosing in a 96-well plate.BSK_3C_VCAM1 is an assay component measured in the BSK_3C assay. It measures VCAM-1 antibody related to regulation of gene expression using ELISA technology.Data from the assay component BSK_3C_VCAM1 was analyzed into 1 assay endpoint. This assay endpoint, BSK_3C_VCAM1, was analyzed with bidirectional fitting relative to DMSO as the negative control and baseline of activity. Using a type of binding reporter, gain or loss-of-signal activity can be used to understand changes in the signaling as they relate to the gene VCAM1. Furthermore, this assay endpoint can be referred to as a primary readout, because this assay has produced multiple assay endpoints where this one serves a signaling function. To generalize the intended target to other relatable targets, this assay endpoint is annotated to the cell adhesion molecules intended target family, where the subfamily is Immunoglobulin CAM.
# The levels of cell surface (or secreted, indicated by the prefix "s") biomarker endpoints were measured by ELISA. Overt cytotoxicity to cells in confluent adherent cultures (all systems other than the BT system) was assessed by measuring total protein levels using sulforhodamine B (SRB) staining in parallel cultures at the time of biomarker measurements, indicated as SRB endpoints. For proliferation assays for adherent cell types, individual cell types are cultured at sub-confluence and relative cell numbers quantified by SRB staining at time points optimized for each system (48 h: 3C and CASM3C systems; 72 h: BT and HDF3CGF systems; 96 h: SAg system). SRB was performed by staining cells with 0.1% SRB after fixation with 10% TCA and reading wells at 560 nm.Viability and proliferation of PBMC (T cells) was quantified by Alamar Blue reduction for the SAg and BT systems. For PBMC viability (referred to as PBMC Cytotoxicity within the assay endpoint names), cells were plated (75,000/well in a 96-well plate) and then chemical samples added for 1 h before addition of activators, SEB and TSST-1 (20 ng/mL final concentration each). Cells were incubated for 90 h. Then, Alamar Blue (20 uL/well) (Invitrogen, Cat DAL1100) was added for 6 h, and the plates were read with a fluorescence microplate reader at 546/580 nm (excitation/emission). For PBMC proliferation, cells were plated and activated as above but incubated for only 16 h prior to addition of Alamar Blue. Plates were read after 6 h.
SMILES,outcome,AC50
CCCCCCCCCC/C=C/C1CC(=O)OC1=O (configuration not stated),inactive,
CCCCCCCCCCC1CO1 (configuration not stated),,34.8 µM (active)
CC[N+](CC)(CC(=O)Nc1c(C)cccc1C)Cc1ccccc1,inactive,
Cc1c(C(N)=O)cc([N+](=O)[O-])cc1[N+](=O)[O-],inactive,
CCC(C)=NO,inactive,
Cc1cccnc1,inactive,
Sc1nc2ccccc2s1,inactive,
COC(=O)/C=C\C(=O)OC,inactive,
O=C(C(=O)c1ccccc1)c1ccccc1,inactive,
CCCCC(CC)COC(=O)C=Cc1ccc(OC)cc1 (configuration not stated),inactive,
CC(C)CC(=O)CC(C)CC(C)C (configuration not stated),,35.1 µM (active)
COc1ccccc1Oc1c(NS(=O)(=O)c2ccc(C(C)(C)C)cc2)nc(-c2ncccn2)nc1OCCO,inactive,
CCCCCCC(O)CCCCCCCCCCC(=O)OC (configuration not stated),inactive,
COc1cc(CNC(=O)CCCC/C=C/C(C)C)ccc1O,inactive,
Oc1cccc2ccccc12,inactive,
CN(C)CCC(c1ccc(Cl)cc1)c1ccccn1 (configuration not stated),inactive,
CC(C)C1OCCN1CCOC(=O)NCCCCCCNC(=O)OCCN1CCOC1C(C)C (configuration not stated),inactive,
COc1ccc(C(=O)c2ccccc2O)c(O)c1,inactive,
Cc1cc(-n2nc3ccc(Cl)cc3n2)c(O)c(C(C)(C)C)c1,inactive,
C1CN(CCOCCN2CCOCC2)CCO1,inactive,
O=[N+]([O-])c1cc(S(=O)(=O)Nc2ccccc2)ccc1Nc1ccccc1,inactive,
CCC[Si](OC(C)=O)(OC(C)=O)OC(C)=O,inactive,
CN(C)Cc1cc(C(C)(C)C)c(O)c(C(C)(C)C)c1,inactive,
OC(C(F)(F)F)(C(F)(F)F)C(O)(C(F)(F)F)C(F)(F)F,,38.6 µM (active) and 42.1 µM (active)
CC[N+](CC)(CC(=O)Nc1c(C)cccc1C)Cc1ccccc1 (tested in a mixture with another compound),inactive,
CCCCCCCCCCCCCCCCCC[N+](C)(C)C,,6.29 µM (active)
CN(C)c1ccc(C(c2ccccc2)c2ccc(N(C)C)cc2)cc1,,20 µM (active)
